# Laboratory results: PubChem BioAssay (NCI)
# This is part of a sample that, as a whole, favours compounds with a hit. Of some 79,000 tested, about 15% had one in any assay. Unmarked numbers belong to inactive results. Activity calls are given as the source filed them. Cut-off read from the data, not from the text of the source: active = growth inhibition above about 70%; inactive = the rest.
# Experiments:
# [1] = NCI Yeast Anticancer Drug Screen. Data for the rad50 strain (AID 155);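 note: 0% = growth of vehicle-only cultures of the same strain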; conditions: S. cerevisiae rad50 strain growth inhibition, active compounds read high
# Procedure, shortened: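 Inhibition values express reduced yeast growth in compound-treated cultures relative to vehicle-treated controls.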
# [2] = NCI Yeast Anticancer Drug Screen. Data for the mec2-1 strain (AID 157); conditions: S. cerevisiae mec2-1 strain, active compounds read high
# Procedure, shortened: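 Readout is yeast growth inhibition, normalised to vehicle-treated controls, in the mec2-1 strain exposed to compound.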
# [3] = NCI Yeast Anticancer Drug Screen. Data for the sgs1 mgt1 strain (AID 161);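 note: 0% = growth of cultures given vehicle only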; conditions: S. cerevisiae sgs1 mgt1 strain, active compounds read high
# Procedure, shortened: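 This yeast growth screen uses a strain with defined DNA-repair lesions; compound-treated growth is compared with vehicle-treated growth.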
# [4] = NCI Yeast Anticancer Drug Screen. Data for the cln2 rad14 strain (AID 165);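 note: 0% = growth equal to vehicle treated cultures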; conditions: S. cerevisiae cln2 rad14 strain, active compounds read high
# Procedure, shortened: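 Relative to vehicle controls, growth inhibition of compound-treated cln2 rad14 yeast was recorded.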
# [5] = NCI Yeast Anticancer Drug Screen. Data for the bub3 strain (AID 167); conditions: S. cerevisiae bub3 mutant strain, active compounds read high
# Procedure, shortened: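 Steps: expose the mutant yeast strain to compound; grow alongside vehicle-treated cultures; measure growth; express inhibition against the vehicle cultures.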
# [6] = NCI Yeast Anticancer Drug Screen. Data for the mlh1 rad18 strain (AID 175); conditions: S. cerevisiae mlh1 rad18 strain growth inhibition, active compounds read high
# Procedure, shortened: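 Test agents were incubated with a yeast strain of defined genotype (DNA damage repair defect). Inhibition of growth was derived by comparison with vehicle-exposed cultures.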
# [7] = at 5.0 µM (retest, dose inferred, filed as 0.5)
# [8] = at 50.0 µM (retest, dose inferred, filed as 5.0)
Compound,"growth inhibition [1, 7]","growth inhibition [1, 8]",growth inhibition ([1]; at 50.0 µM),"growth inhibition [2, 7]","growth inhibition [2, 8]",growth inhibition ([2]; at 50.0 µM),"growth inhibition [3, 7]","growth inhibition [3, 8]",growth inhibition ([3]; at 50.0 µM),"growth inhibition [4, 7]","growth inhibition [4, 8]",growth inhibition ([4]; at 50.0 µM),"growth inhibition [5, 7]","growth inhibition [5, 8]",growth inhibition ([5]; at 50.0 µM),"growth inhibition [6, 7]","growth inhibition [6, 8]",growth inhibition ([6]; at 50.0 µM)
CCCCCCCCCc1ccc(OCC(O)CO)cc1 (configuration not stated),-3%,98% (active),99.6% (active),-1%,99% (active),99.7% (active),2%,99% (active),99.8% (active),-11%,98% (active),99.5% (active),-9%,98% (active),99.8% (active),-4%,98% (active),99.5% (active)
Cc1ccc(NC(Nc2ccc(C)cc2C)=C(/C=C(\Cl)[N+](=O)[O-])[N+](=O)[O-])c(C)c1,99% (active),97% (active),96.6% (active),99% (active),97% (active),96.1% (active),99% (active),97% (active),95.5% (active),98% (active),93% (active),93.2% (active),99% (active),97% (active),96% (active),99% (active),96% (active),96.3% (active)
CC1=C(C(=O)Nc2ccccc2)C(c2ccc(Cl)c(Cl)c2)C(C(=O)Nc2ccccc2)=C(C)N1,26%,26%,89% (active),21%,21%,92.8% (active),29%,29%,91.1% (active),8%,8%,91% (active),1%,1%,91.5% (active),25%,25%,90.6% (active)
Cc1ccc2c(c1)C1C(CC2)C2C(=O)OC(=O)C2C2CCc3ccc(C)cc3C21 (configuration not stated),35%,97% (active),35.4%,21%,98% (active),14.3%,6%,99% (active),1.35%,20%,90% (active),0.4%,19%,97% (active),10.3%,29%,98% (active),38.4%
O=[N+]([O-])c1ccc(C2=Nn3c(nnc3-c3ccc(Cl)cc3)SC2)o1,19%,83% (active),66.5%,10%,44%,37.7%,29%,73% (active),62.1%,-2%,94% (active),65.5%,12%,93% (active),55.9%,30%,91% (active),79.3% (active)
Cc1cc(Cl)c(O)c(C(=O)C(=O)C(O)c2ccc3c(c2)OCO3)c1 (configuration not stated),98% (active),99% (active),87.9% (active),96% (active),99% (active),90% (active),37%,99% (active),82.1% (active),58%,99% (active),87.9% (active),64%,94% (active),87.9% (active),38%,99% (active),84.1% (active)
CCOC(=O)C(=Cc1cccnc1C)C(=O)OCC,16%,1%,70.9% (active),-3%,4%,51.7%,42%,4%,60.7%,16%,27%,45.9%,-31%,-14%,73.2% (active),-8%,1%,57.7%
CCOC(=O)C(NC(=O)c1ccccc1)[CH](c1ccc(OC)cc1)[Sn]([c]1ccccc1)([c]1ccccc1)[c]1ccccc1 (configuration not stated),65%,89% (active),77.7% (active),37%,91% (active),75.2% (active),38%,88% (active),79.2% (active),26%,48%,54.5%,44%,94% (active),79% (active),64%,86% (active),69.1%
COc1ccc2c(c1)S(=O)(=O)C(c1ccccc1)=CC2=O,81% (active),99% (active),99.5% (active),87% (active),99% (active),99.5% (active),91% (active),99% (active),99.2% (active),66%,99% (active),97.5% (active),87% (active),98% (active),99.5% (active),95% (active),98% (active),99% (active)
